Inhibition data for 40 compounds are collected here from PubChem BioAssay.

Broadly, the inhibition is the drop in the measured response relative to a control, in per cent.

Unmarked numbers belong to inactive results. The rule behind the calls is not given here.

Pantothenate synthetase (Mycobacterium tuberculosis (strain ATCC 25618 / H37Rv)), sequence (P9WIL5 whole entry, looked up): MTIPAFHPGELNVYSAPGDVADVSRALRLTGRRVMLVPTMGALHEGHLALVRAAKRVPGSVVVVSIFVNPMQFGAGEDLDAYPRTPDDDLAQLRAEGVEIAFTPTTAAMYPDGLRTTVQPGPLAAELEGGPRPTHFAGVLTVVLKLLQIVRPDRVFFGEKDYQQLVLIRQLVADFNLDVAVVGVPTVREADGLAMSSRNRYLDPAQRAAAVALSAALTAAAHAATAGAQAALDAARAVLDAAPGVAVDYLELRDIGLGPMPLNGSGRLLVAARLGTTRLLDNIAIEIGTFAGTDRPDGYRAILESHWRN

The experiment concerns the target Pantothenate synthetase (Mycobacterium tuberculosis (strain ATCC 25618 / H37Rv)) (UniProt P9WIL5). Put plainly: Recombinant Mtb pantothenate synthetase (PanC) inhibitors, coupled enzyme, confirmatory (AID 375).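 Note: 0% = full reaction with vehicle and 100% = no enzyme background.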 The settings on record: coupled enzyme assay; at 10 µM, hits give high values.
With `C=CCn1c(=O)n(CCOC)c(=O)c2sc3ccccc3c21`, the inhibition is 0%.
`O=C(c1ccco1)N(Cc1cc2ccccc2[nH]c1=O)C1CCCCC1`: the inhibition is 0%.
Take `COCCNc1nc(SCC(=O)N2CCN(c3ccccc3)CC2)nc2ccccc12`: the inhibition was 5%.
As to `COc1ccc(CN2C(=O)c3cccnc3C2Nc2cc(Cl)ccc2OC)cc1` (stereo not given), the inhibition was 3%.
With `O=C(O)C1CC=CCC1C(=O)Nc1cccc(C(=O)N2CCCCC2)c1` (stereo not given) the figure was 0%; with `Cc1cc(/C=N\O)c(C)n1-c1ccncc1`, 0%; with `COc1ccc(-n2c(=O)c3c4c(sc3n3c(C)nnc23)CCCC4)cc1`, 3%.
In the case of `Cc1nc2ccccc2c2oc(C(=O)NCCN3CCCCC3C)cc12` (stereo not given), the inhibition is 0%.
Regarding `CCCC(=O)NCCc1cc2c(C)ccc(C)c2[nH]c1=O`, the inhibition is 0%.
Consider `Cc1cc2cc(CN(CCCN3CCOCC3)C(=O)NC3CCCCC3)c(=O)[nH]c2cc1C`, for which the inhibition is 2%.
Regarding `Cc1cc(C)nc(SCCS(=O)Cc2ccc(Cl)cc2)n1` (stereo not given), the inhibition was 0%.
In the case of `O=C(NCc1cccs1)c1cc2c(s1)CS(=O)(=O)C2`, the inhibition is 1%.
Consider `Cc1ccc(S(=O)(=O)N2CCOCC2)cc1C(=O)Nc1ccc(-c2cn3ccsc3n2)cc1`, for which the inhibition was 3%.
For the compound `O=C(Nc1cccnc1)c1noc2c1CCCCC2`, the inhibition was 0%.
With `CN(C)/C=C1\N=C(c2ccc3c(c2)OCO3)OC1=O` the figure was 0%; with `Cc1ccc(/C(O)=C2\C(=O)C(=O)N(CCCN(C)C)C2c2ccccn2)cc1` (stereo not given), 1%.
With `O=C(Cn1nnc(-c2cccc(C(F)(F)F)c2)n1)NC(=O)NCc1ccco1`, the inhibition was 0%.
In the case of `Cc1oc2cc3c(C(=O)OCCN(C)C)c(C)oc3cc2c1C(=O)OCCN(C)C` it was 0%.
As to `CCOc1nc(-c2ccccc2)ccc1-c1noc(-c2cccnc2)n1`, the inhibition was 0%.
Consider `CC1CCN(C(=O)c2ccc(C(=O)N3CCC(C)CC3)cc2)CC1`, for which the inhibition was 0%.
With `CCSc1nc(C)nc2c1oc1ccccc12` the figure was 0%; with `CCCCOCCCNC(=O)c1ccccc1OCC`, 2%; with `Cc1cccc(OCc2nc(C#N)c(NCCN(C)C)o2)c1`, 1%.
Take `Cc1nc2ccccn2c1/C(O)=C1\C(=O)C(=O)N(CCN2CCOCC2)C1c1cccs1` (stereo not given): the inhibition was 0%.
As for `CCCn1c(C)cc(C(=O)COc2ncnc3sccc23)c1C`, the inhibition is 4%.
With `O=C(Nc1cnccn1)c1cccs1` the figure was 0%.
For the compound `CCC1(c2ccc(F)cc2)NC(=O)N(CC(=O)c2ccc[nH]2)C1=O` (stereo not given), the inhibition is 0%.
With `OC(CN1CCOCC1)Cn1c(-c2cccc(Cl)c2)nc2ccccc21` (stereo not given), the inhibition was 4%.
With `N=c1ncn(CC(O)CN2CCOCC2)c2nc(N3CCOCC3)[nH]c12` (stereo not given) the figure was 0%.
With `COc1ccc(CC(=O)Nc2cc(Cl)ccc2O)cc1` the figure was 5%.
In the case of `CN(C)c1nc(Oc2ccc(N)cc2)nc(N(C)C)n1` it was 0%.
`CCC(C)NC(=O)CC1Oc2ccc(C)cc2NC1=O` (stereo not given): the inhibition is 0%.
For the compound `CCOC(=O)c1ccc(N2C(=O)C3CC=CCC3C2=O)cc1` (stereo not given), the inhibition is 1%.
On to `Cc1ccc2c(c1)CCCN2C(=O)c1ccc2c(c1)OCO2`, for which the inhibition is 0%.
For the compound `O=C(Cn1cnc2c(cnn2-c2ccc(F)cc2)c1=O)N1CCCc2ccccc21`, the inhibition was 0%.
Turning to `NC(=O)C1(N2CCCCC2)CCN(C(=O)Nc2ccccc2C(F)(F)F)CC1`, the inhibition was 1%.
Take `CC(C)=CCCC(C)NC(=O)NC1CCCCC1` (stereo not given): the inhibition is 0%.
In the case of `CCOC(=O)c1oc2ccccc2c1CSc1nnnn1-c1ccc(C)cc1` it was 1%; in that of `COc1ccc(-c2cn3cc(C)ccc3n2)cc1OC`, 8%; in that of `CCOC(=O)c1oc2c(CN3CCN(C)CC3)c(O)ccc2c(=O)c1-c1ccccc1OC`, 0%.
